Experimental data taken from PubChem BioAssay AID1845227 (National Center for Advancing Translational Sciences (NCATS), 2023).
Results filed as inconclusive are left out. Activity calls are given as the source filed them. Calls follow the shape of the dose curve; as a rule, active = well fitted inhibition curve with a large enough effect; inconclusive = small, poorly fitted or top-dose-only effect; inactive = no such curve, though single readings can be large or run the other way.

biological target: Luciferin 4-monooxygenase (Photinus pyralis) (UniProt P08659); test: Confirmatory firefly luciferase (FLuc) qHTS assay for identification of artifact compounds; settings: purified FLuc enzyme, luminescence, 5 min; series mostly up to 38.9 µM; activity change, negative = inhibition: at the top concentration
Source text: PI: Alexander Tropsha Ph.D. UNC Eshelman School of Pharmacy University of North Carolina, Chapel Hill, North Carolina Hits from high-throughput screening (HTS) of chemical libraries are often false positives due to their interference with the assay detection technology. In response to this problem, we generated the largest publicly available library of chemical liabilities and developed a free webtool to predict HTS artifacts, both of which are described herein. More specifically, we generated, curated, and integrated HTS datasets for thiol reactivity, redox activity, and luciferase (firefly and nano) activity. Using these curated datasets, we developed and validated several Quantitative Structure-Interference Relationship (QSIR) models to predict nuisance behavior. […] These models were employed for virtual profiling of the National Center for Advancing Translational Science's (NCATS) in-house library, and 256 compounds for each assay were selected for the experimental validation of nuisance behavior. The BA for these external predictions ranged from 58 to 78% for compounds within the applicability domains of the models. […] The models developed in this study, along with aggregation models previously developed by our group (SCAM Detective) were implemented in "Liability Predictor," an online tool which may be used as part of chemical library design or for triaging HTS hits. Both the models and the curated datasets are publicly available at https://liability.mml.unc.edu/.
PROTOCOL TABLE SEQUENCE No. (e.g., 1, 2, 3, etc.); […] (e.g., Cells, Incubation, Reagent, etc.); VALUE; DESCRIPTION. 1; Reagent; 3 uL; Luciferase substrate mixture. 2; Compounds and control; 16 nL; Kalypsis pin tool (Wako USA) equipped with a 1536-well pin head. 3; Incubation; 15 min. 4; Reagent; 1 uL; Luciferase enzyme. 5; Incubation; 5 min. 6; Detection; Luminescence, ViewLux microplate reader. NOTES (numbers refer to Sequence numbers above) 1. 3 uL of luciferase substrate mixture containing D-luciferin and ATP (final concentrations of 10 uM and 10 uM, respectively) in assay buffer (10 mM Mg-acetate, 0.01% Tween-20, 0.05% bovine serum albumin, 50 mM Tris acetate, pH 7.6) was dispensed into all wells of a 1536-well assay plate (solid-bottom white plate; Greiner Bio One, Monroe, NC). 2. A Wako Pin-tool (Wako Automation, Richmond, VA) was used to transfer 16 nL of compounds (consisting of 7-plates in qHTS format, final concentration range 18.3 nM to 114 uM) or control PTC124 (final concentration range 1.22 nM to 40 uM). 3. 15 min. incubation at room temperature protected from light. 4. 1 uL of luciferase enzyme (final concentration 10 nM, Photinus pyralis luciferase) or buffer was dispensed for a final assay volume of 4 uL. 5. Plates were centrifuged (121xg, 15 seconds) and incubated for 5 minutes. 6. Samples were read for luminescence on a ViewLux CCD imager (PerkinElmer). Data were normalized to no-enzyme (0% activity) and no-inhibitor (DMSO; 100%) controls and the resulting percent inhibition data were fitted to a 4-parameter Hill equation using NCATS in-house software.
Potency is read from the fitted curve at half-maximal effect.

| SMILES | activity change, negative = inhibition | Potency |
| --- | --- | --- |
| Cc1ccccc1NS(=O)(=O)c1ccc2[nH]c3c(c2c1)CCCCC3 | 2.48% (inactive) | – |
| C[C@@H]1O[C@H](O[C@@H]2C(O)[C@H](O)[C@@H](CO)O[C@H]2Oc2cc(O)c3c(=O)cc(-c4ccc(O)cc4)oc3c2)[C@H](O)[C@H](O)[C@H]1O (stereo not given in full) | 12.8% (inactive) | – |
| Cc1ccc(C2C=C(c3ccccc3)Nc3nc(NS(=O)(=O)c4ccccc4)nn32)cc1 (stereo not given) | -2.75% (inactive) | – |
| COc1cc(Br)c(/C=C(\C#N)c2nc3ccccc3[nH]2)cc1OC | 24.2% (inactive) | – |
| COC(=O)c1scc(-c2ccc(C)cc2)c1S(=O)(=O)Nc1ccc(NC(C)=O)cc1 | 1.57% (inactive) | – |
| Clc1ccc(-c2noc3ncnc(N4CCCCC4)c23)cc1 | 3% (inactive) | – |
| Cc1c(Cl)cccc1NC(=O)c1cccc(NC(=O)N2CCSc3ncccc32)c1 | 5.82% (inactive) | – |
| NC(=O)c1ccc(-c2noc(-c3cccc(Cl)c3)n2)cc1 | -7.53% (inactive) | – |
| C=C[C@](C)(O)CCC1C(=C)CC(O)C2C(C)(C)CCCC12C (stereo not given in full) | 0.164% (inactive) | – |
| Nc1ncnc2c1ncn2[C@@H]1O[C@H](COP(=O)(O)OP(=O)(O)OC[C@H]2OC(O)[C@H](O)[C@@H]2O)[C@@H](O)[C@H]1O (stereo not given in full) | 135% (inactive) | – |
| COc1cccc(-c2nnc(Nc3nc4ccc(OC)cc4s3)o2)c1 | 1.25% (inactive) | – |
| COc1ccc(OC)c(NC(=O)CC(=O)Nc2ccc3nc4n(c(=O)c3c2)CCCCC4)c1 | 20.1% (inactive) | – |
| O=C(O)C1CC2CCCCC2N1C(=O)c1ccc(Cl)cc1 (stereo not given) | 4.1% (inactive) | – |
| COc1ccc(-c2c3c(=O)n(C)c(=O)n(C)c3c3n2-c2ccccc2NC3c2ccccc2OC)cc1 (stereo not given) | -5.6% (inactive) | – |
| CCCc1cc(=O)[nH]c(SCc2nc(-c3ccccc3F)no2)n1 | 12.3% (inactive) | – |
| CCOC(=O)c1c(S(=O)(=O)NCC(=O)N2CCN(c3cc(C)ccc3C)CC2)c(C)n(C)c1C | 3.41% (inactive) | – |
| C[C@H](NC(c1ccc(F)cc1)c1ccc2cccnc2c1O)c1ccccc1 (stereo not given in full) | -7.17% (inactive) | – |
| O=c1cc(-c2ccc(O)c(O)c2)oc2cc(O[C@@H]3O[C@@H](CO)[C@@H](O)[C@@H](O)[C@H]3O)cc(O)c12 | 6.06% (inactive) | – |
| CCC(=O)N1CCc2cc(CNC(=O)Nc3cc(OC)c(OC)c(OC)c3)ccc21 | 0.174% (inactive) | – |
| O=C(Nc1cc(Cl)ccc1Cl)c1cc(S(=O)(=O)NCCc2ccccc2)ccc1F | -1.97% (inactive) | – |

| SMILES | activity change, negative = inhibition | Potency |
| --- | --- | --- |
| COc1ccc(-n2c(=O)c3ccc(C(=O)NCc4ccc(C)cc4)cc3n(Cc3ccc(Cl)cc3)c2=O)cc1 | 10.2% (inactive) | – |
| COc1ccc(CNC(=O)C(C)n2nc(C)c3c(C)n(-c4ccccc4)nc3c2=O)c(OC)c1 (stereo not given) | -3.65% (inactive) | – |
| COc1ccc(NC(=O)c2cc(-c3ccccc3O)no2)cc1 | 28.6% (inactive) | – |
| Cc1cccc(-c2noc(-c3cc(C(C)C)[nH]n3)n2)c1 | – | 6.12 µM (active) |
| O=C(Nc1ccc(F)cc1F)c1ccc(-n2cnnc2)cc1 | -4.99% (inactive) | – |
| COc1ccc(NC(=O)c2ncoc2-c2ccco2)cc1Cl | -4.3% (inactive) | – |
| CCOc1ccccc1NC(=O)N(Cc1ccc(C)o1)C1CCN(C(C)=O)CC1 | 8.24% (inactive) | – |
| COc1ccc(NC(=O)Cc2noc3ccc(C)cc23)cc1Cl | -5.66% (inactive) | – |
| COc1ccc(NC(=O)C2CCCN(S(=O)(=O)c3cccc4nonc34)C2)cc1Cl (stereo not given) | 0.0129% (inactive) | – |
| Cc1ccc(CN(C(=O)COc2ccc([N+](=O)[O-])cc2)c2ccccn2)cc1 | -0.0502% (inactive) | – |
| CCCCCCCCCCCCCCCC(=O)N[C@@H](COP(=O)(O)O)C(=O)O | 3.09% (inactive) | – |
| COc1ccc(Cn2c(CNS(=O)(=O)c3ccc(Cl)s3)nc3cccnc32)cc1 | 3.97% (inactive) | – |
| COc1ccccc1CNc1ccc(-c2nc(-c3cccnc3)no2)cc1[N+](=O)[O-] | -4.58% (inactive) | – |
| CCOC(=O)c1ccc(N2C(=O)c3n[nH]c(-c4ccco4)c3C2c2ccc(C)cc2)cc1 (stereo not given) | -2.41% (inactive) | – |
| CCCOc1ccc(C(=O)Nc2ccc3oc(-c4ccncc4)nc3c2)cc1 | 111% (inactive) | – |
| COc1ccc(C2N(Cc3ccccc3)C(=O)c3ccccc3N2C)cc1COc1ccc(NC(C)=O)cc1 (stereo not given) | -3.87% (inactive) | – |
| O=C(c1ccc2c(c1)N(Cc1ccccc1)C(=O)c1ccccc1S2(=O)=O)N1CCN(c2ccccc2)CC1 | 3.03% (inactive) | – |
| Cc1ccc(-c2nc(S(=O)(=O)c3ccc(Cl)cc3)c(N3CCCCC3)o2)cc1 | 2.47% (inactive) | – |
| CC1CCCCN1S(=O)(=O)c1cc2c3c(c1)CC(=O)N3CCC2 (stereo not given) | 2.48% (inactive) | – |
| COc1cccc(NC(=O)CSc2nc3cc(OC)c(OC)cc3c3nc(-c4ccccc4)nn23)c1 | -2.25% (inactive) | – |
